The values below come from PubChem BioAssay AID2782 (National Center for Advancing Translational Sciences (NCATS), 2010).

Each structure is given as a SMILES string. Results filed as inconclusive are left out. Entries that show only a call come without a potency. The source made the active and inactive calls. The call rests on the fitted dose curve; in most records, active means well fitted inhibition curve with a large enough effect in the polarisation, with a control signal flat (not every such curve was filed as active); inconclusive means small, poorly fitted or top-dose-only effect, or effect the other way, or a change in a side signal; inactive means no such curve, though single readings can be large or run the other way; the % refers to the polarisation.
Potency means the concentration at half of the fitted maximal effect.

The nature of the assay: Confirmation of Inhibitors Targeting the Menin-MLL Interaction in MLL Related Leukemias: Competition With Texas Red Labeled MLL-derived Mutant Peptide. The following applies: fluorescence polarization, Texas Red MLL peptide displacement; series mostly up to 94.6 µM. A digest of the protocol: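 FP competition using menin at 200 nM with Texas Red-labeled mutant MLL peptide (50 nM) plus fluorescein MLL-w.t. peptide (25 nM) in 50 mM Tris-HCl pH 7.5, 50 mM NaCl, 1 mM DTT, 0.05% BSA; compound added, 1 hr ambient; polarization read per label.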
As for `O=C(Nc1ccc2c(c1)OCO2)c1ccccc1`, the Potency result is “inactive”.

For the molecule `CCCC(=O)NC(c1ccccc1Cl)c1ccc2cccnc2c1O` (centres undefined), the Potency entry is “inactive”.

With `Cc1ccc(NS(=O)(=O)c2csc(C(N)=O)c2)cc1C`, the Potency result was “inactive”.

With `O=C(Cn1c(=O)c2c3c(sc2n(Cc2ccccc2)c1=O)CCCC3)NCCO`, the Potency result is “inactive”.

Turning to `CCC(=O)Nc1ccc(-c2cc(-c3ccccc3)nc(-c3ccc(NC(=O)CC)cc3)n2)cc1`, the Potency is 39.8 µM (active).

For the molecule `CCOC(=O)Cn1c2ccccc2n2nc(CCC(=O)O)c(=O)nc12`, the Potency entry is “inactive”.

For the molecule `CC(C)Cc1cc(C(=O)NCCCN2CCOCC2)no1`, the Potency result is “inactive”.

In the case of `COc1cc(NC(=O)c2cccnc2)c(OC)cc1NC(=O)c1ccc(Br)cc1`, the Potency result is “inactive”.

Consider `COc1ccc(CC(=O)Nc2ccc(-c3nnc(-c4ccccc4)o3)cc2)cc1`, for which the Potency result was “inactive”.

As to `C[C@H](NC(=O)c1cc2c(cn1)[nH]c1ccccc12)C(=O)O`, the Potency was 56.4 µM (active).

`O=C(NNCS(=O)(=O)O)c1ccncc1`: the Potency result is “inactive”.

On to `CCC(C)CCCCC(=O)NC(CCN)C(=O)NC(C(=O)NC(CCN)C(=O)NC1CCNC(=O)C(C(C)O)NC(=O)C(CCN)NC(=O)C(CCN)NC(=O)C(CC(C)C)NC(=O)C(Cc2ccccc2)NC(=O)C(CCN)NC1=O)C(C)O` (centres undefined), for which the Potency is 7.08 µM (active).

On to `COc1ccc(-c2cc(=O)c3c(O)cc(O)c(-c4cc(-c5cc(=O)c6c(O)cc(O)cc6o5)ccc4OC)c3o2)cc1`, for which the Potency result was “inactive”.

In the case of `CCOc1cc(CNCCc2ccc(S(N)(=O)=O)cc2)ccc1OCc1ccccc1`, the Potency was 70.8 µM (active).

For `O=C(Nc1cccn(Cc2c(Cl)cccc2Cl)c1=O)c1c(Cl)cccc1Cl`, the Potency entry is “inactive”.

Consider `O=C1CCNc2c(Cl)cc(Cl)cc21`, for which the Potency result is “inactive”.

For the molecule `CCN(CC)Cc1cc2[nH]c3c4ccc(Cl)cc4ncc3c2cc1OC`, the Potency was 56.4 µM (active).

Regarding `COc1ccc(N(CC(=O)NC2CC3CCC2C3)S(=O)(=O)c2ccc(C)cc2)cc1OC` (centres undefined), the Potency entry was “inactive”.

Regarding `O=C(CCn1nc(-c2ccccc2)ccc1=O)N1CCN(c2ccccn2)CC1`, the Potency entry was “inactive”.

`CCOc1ccc(NC(=O)c2cccc(OC(=S)N3CCC(C)CC3)c2)cc1`: the Potency entry is “inactive”.

Consider `N#Cc1ccc(Cl)cc1NC(=O)CNCc1cccs1`, for which the Potency result is “inactive”.

For the molecule `O=C(CC(Sc1ccc(Br)cc1)C(=O)O)c1ccc(F)cc1` (centres undefined), the Potency result is “inactive”.

On to `O=C(C[N+]12CC[N+](CC(=O)c3ccc(F)cc3)(CC1)CC2)c1ccc(F)cc1`, for which the Potency was 35.5 µM (active).

Consider `O=C1NC(=S)N/C1=C/c1ccc2ccccc2c1`, for which the Potency result was “inactive”.

For `NC(=O)c1ccc(NC(=O)c2cncn2-c2ccccc2)cc1`, the Potency entry was “inactive”.

Regarding `CCC(C)CCCCC(=O)N[C@@H](CCN)C(=O)N[C@H](C(=O)N[C@@H](CCN)C(=O)N[C@H]1CCNC(=O)C([C@@H](C)O)NC(=O)[C@@H](CCN)NC(=O)[C@H](CCN)NC(=O)[C@H](CC(C)C)NC(=O)[C@@H](CC(C)C)NC(=O)[C@H](CCN)NC1=O)[C@@H](C)O` (some centres undefined), the Potency was 7.94 µM (active).

Consider `CN[C@H]1[C@H](O)[C@@H](O[C@@H]2[C@H](O)[C@@H](O[C@H]3OC(CN)=CC[C@H]3N)[C@@H](N)C[C@H]2N)OC[C@@]1(C)O`, for which the Potency entry was “inactive”.

In the case of `c1ccc2c(c1)nc(N1CCOCC1)c1c3ccccc3[nH]c21`, the Potency entry is “inactive”.

Take `CCc1cc2c(N3CCN(c4nnc(CC)s4)CC3)ncnc2s1`: the Potency was 11.2 µM (active).

In the case of `CN1[C@H](CC(=O)c2ccccc2)CCC[C@H]1C[C@@H](O)c1ccccc1`, the Potency result was “inactive”.

Regarding `CNC[C@H](CC1CCCCC1)NC[C@H](Cc1ccccc1)NCCC12CC3CC(CC(C3)C1)C2`, the Potency is 63.1 µM (active).

In the case of `COc1ccc(/C=C(\C#N)C(=O)NCc2ccccc2)cc1`, the Potency entry was “inactive”.

On to `Cc1cc(C)c2c(=O)cc(C(=O)NCc3ccccc3)oc2c1`, for which the Potency entry is “inactive”.

With `Cc1cc2[nH]c3c(c[n+](C)c4ccccc34)c2cc1C`, the Potency is 56.4 µM (active).
